# Assay results as given in PubChem BioAssay (NCI).
# Where “and” joins values, the source holds several entries; their conditions need not be identical. Identical values can stand only once. The panel holds about 79,000 compounds, 15% with a hit somewhere; the sample as a whole holds those more often. Unmarked numbers belong to inactive results. Calls of active or inactive are those of the source. No stated cut-off is given here; in the data, active means growth inhibition above about 70%; inactive means the rest.
# Assay: NCI Yeast Anticancer Drug Screen. Data for the mec2-1 strain (AID 157)
# Details: S. cerevisiae mec2-1 strain, hits give high values
# Method: Growth inhibition of yeast strains with defined genetic alterations is measured as a screen for potential anti-cancer activity. Selected strains with alterations in DNA damage repair or cell cycle control were exposed to compounds and growth inhibition was measured relative to vehicle treated controls. The strain used in this assay is mec2-1
# [1] = at 5.0 µM (retest, dose inferred, filed as 0.5)
# [2] = at 50.0 µM (retest, dose inferred, filed as 5.0)
SMILES,growth inhibition [1],growth inhibition [2],growth inhibition (at 50.0 µM)
CCOC(=O)C1=C(C(=O)c2ccc(OC)cc2)C(c2c(Cl)cccc2Cl)C(C(=O)c2ccc(OC)cc2)=C(C(=O)OCC)N1,6%,35%,71% (active)
O=C(O)C1(Cc2ccccc2)Cc2cc3c(cc2C1)CCC3,-4%,-4%,92% (active)
CCCCCCCCCCCCCC1=NCC(c2ccc3ccccc3c2)O1 (configuration not stated),-4%,-2%,4.95%
CCOC(=O)C(Cc1ccccc1[N+](=O)[O-])C(=O)OCC,-27%,-5%,-3.7%
CSc1ccc(N2C(=O)CSC2=S)cc1Cl,27%,40%,94.3% (active)
O=C(COc1ccc(Cl)cc1Cl)Nc1cccc(C(F)(F)F)c1,-18%,-25%,7.95%
O=C1CSC(=S)N1c1ccc(F)c(F)c1,-12%,95% (active),97.2% (active)
Cc1ccc(S(=O)(=O)NC2CCCCCCC2)cc1,30%,89% (active),64.2%
COc1ccc(/C=C/NC=O)cc1,-3%,0%,0.35%
CC(=O)Nc1ccc(S(=O)(=O)N/N=C/c2ccc(C)cc2)cc1,8%,1%,-17.6%
CCSSc1ccccc1C(=O)NC(CC)CO (configuration not stated),15%,69%,20.8%
O=[N+]([O-])c1ccc(N/N=C/CC(O)(C(F)(F)F)C(F)(F)F)c([N+](=O)[O-])c1,-1%,98% (active),91.5% (active)
O=C(CC1(O)C(=O)Nc2ccccc21)c1ccc(Cl)c(Cl)c1 (configuration not stated),-4%,29%,39%
CN(C)c1ccc(/C=C/c2cc[n+](C)c3ccccc23)cc1,0% and -25%,93% (active) and 83% (active),97.9% (active) and 86.2% (active)
